# Results as given in PubChem BioAssay (EPA / NIEHS).
# Inconclusive results are not listed. Active and inactive are the calls of the source. Rule for the calls: active = hit-call score of the fitted dose curve at least 0.9, where 1 is the maximum; inconclusive = response in the unintended direction; inactive = score below 0.9.
# Read-out: organic anion transporter (SLCO1B1), SLCO1B1 (gene 10599)
# Assay: CLD_SLCO1B1_6hr: CellzDirect (CLD) Gene Expression Assay for organic anion transporter (SLCO1B1) at 6 hours (AID 2283668);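 note: active means mRNA induction above DMSO baseline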
# Description: CLD_6hr is a cell-based, multiplexed-readout assay that uses hepatocyte, a human liver primary cell, with measurements taken at 6 hours after chemical dosing in a 96-well plate.CLD_SLCO1B1_6hr is one of 16 assay component(s) measured or calculated from the CLD_6hr assay. It is designed to make measurements of mRNA induction, a form of inducible reporter, as detected with chemiluminescence signals by Quantitative Nuclease Protection Assay (qNPA) technology.Data from the assay component CLD_SLCO1B1_6hr was analyzed at the endpoint, CLD_SLCO1B1_6hr, in the positive analysis fitting direction relative to DMSO as the negative control and baseline of activity. Using a type of inducible reporter, gain-of-signal activity can be used to understand changes in the reporter gene as they relate to the gene SLCO1B1. Furthermore, this assay endpoint can be referred to as a primary readout. To generalize the intended target to other relatable targets, this assay endpoint is annotated to the transporter intended target family, where subfamily is organic anion transporter.
# Human hepatocyte cultures were treated daily for two consecutive days with fresh dosing solutions containing appropriate concentrations of the 320 ToxCast chemicals (chemical identities were blinded to CellzDirect and other ToxCast collaborators), vehicle control (0.2% DMSO), and positive control inducers as summarized in Table 1. Due to the large number of treatment groups and chemicals examined, the ToxCast chemicals were divided into two groups (spanning two independent cultures of hepatocytes from separate donor preparations (Hu778: ToxCast plates 1 and 2; Hu776: ToxCast plates 3 and 4). Each preparation of human hepatocyte cultures was treated with respective vehicle control, medium only control, set of six positive controls/reference chemicals for the five hepatic receptor pathways, and a subset of eight of the ToxCast chemicals (indoxacarb, pyrithiobac-sodium, norflurazon, cyhalofop-butyl, methomyl, thiram, acetochlor, and propiconazole). These replicate data, coupled with internal replicates designed within the blinded ToxCast chemical library, provided additional data to evaluate interindividual differences between hepatocyte preparations and their potential impact on chemical profiles.Cell morphology and integrity were evaluated using phase-contrast microscopy as an indicator of hepatocyte cell health (Tyson & Green, 1987). Cultures for each treatment group (i.e., media, vehicle [0.2% DMSO], positive control inducers [multiple concentrations], and the ToxCast chemicals [multiple concentrations]) were observed and cell morphology was assessed relative to vehicle control cultures at each harvest time point (0, 6, 24, or 48 h). […] Images were evaluated at the conclusion of the study to assess changes in cell integrity and account for the effects of chemical exposure on uncharacteristic changes in concentration-dependent gene expression profiles. The results from these determinations of apparent cytotoxicity were annotated (yes/no) alongside the corresponding qNPA data for reference.At the conclusion of each treatment period, hepatocyte cultures (96-well) were washed with 1 volume of HBSS, lysed by addition of 25 ul ArrayPlate lysis buffer (HTG, Tucson, AZ), and 70 ul/well of Denaturation Oil, denatured by incubation at 95C for 10 min, and frozen at approximately -70C until analysis by nuclease protection assay (qNPA) (Roberts et al., 2007). For qNPA analysis, cell lysates were thawed at 50C for approximately 30 min, qNPA probes were added, and samples were incubated at 95C for 10 min to begin the detection process by denaturing the target RNA, dissociating the duplexes and secondary structure hybridization. At the conclusion of the hybridization period, S1 nuclease reagent was added to each sample to digest all nonprotected nucleotides at 50C for 60-90 min. […]
row,SMILES,outcome
1,S=C(S)NCCNC(=S)S.[Mn+2].[S-]C([S-])=NCCN=C([S-])[S-].[Zn+2],inactive
2,O=C(Nc1ccc([N+](=O)[O-])cc1Cl)c1cc(Cl)ccc1O,inactive
3,c1ccc(Nc2ccccc2)cc1,inactive
4,CCC(C)OC(=O)N1CCCCC1CCO (stereo unspecified),inactive
5,OB(O)O,inactive
6,CCCOC(=O)c1ccc(C(=O)OCCC)nc1,inactive
7,CCOC(=O)C(C)Oc1ccc(Oc2nc3ccc(Cl)cc3o2)cc1 (stereo unspecified),inactive
8,COC(=O)c1ccccc1S(=O)(=O)NC(=O)Nc1nc(OC(F)F)cc(OC(F)F)n1,inactive
9,S=C([S-])NCCNC(=S)[S-].[Mn+2],inactive
10,CCOC(=O)NCCOc1ccc(Oc2ccccc2)cc1,inactive
11,CCCN(CCC)C(=O)SCC,inactive
12,C#CCOC(=O)[C@@H](C)Oc1ccc(Oc2ncc(Cl)cc2F)cc1,inactive
13,CCOC(=O)[C@H](C)Oc1ccc(Oc2nc3ccc(Cl)cc3o2)cc1,inactive
14,COC(=O)c1ccc(CNS(C)(=O)=O)cc1S(=O)(=O)NC(=O)Nc1nc(OC)cc(OC)n1,inactive
15,CCCCC(CC)COC(=O)c1ccccc1C(=O)O (stereo unspecified),inactive
16,CC1(C)C(C=C(Cl)Cl)C1C(=O)OCc1cccc(Oc2ccccc2)c1 (stereo unspecified),inactive
17,C=CCOC(Cn1ccnc1)c1ccc(Cl)cc1Cl (stereo unspecified),inactive
18,CCC(O)=C1C(=O)CC(C(=O)O)CC1=O (stereo unspecified),inactive
19,COc1c(Cl)ccc(Cl)c1C(=O)O,inactive
20,COc1nc(C)nc(NC(=O)NS(=O)(=O)c2ccccc2OCCCl)n1,inactive
21,COC(=O)c1cccc(C)c1S(=O)(=O)NC(=O)Nc1nc(OCC(F)(F)F)nc(N(C)C)n1,inactive
22,COC(=O)c1ccc(I)cc1S(=O)(=O)NC(=O)Nc1nc(C)nc(OC)n1,inactive
23,CCSC(=O)N(CC(C)C)CC(C)C,inactive
24,CCCN(CCC)c1c([N+](=O)[O-])cc(C(F)(F)F)c(N)c1[N+](=O)[O-],inactive
25,CCCCOC(=O)C(C)Oc1ccc(Oc2ccc(C(F)(F)F)cn2)cc1 (stereo unspecified),inactive
26,CCN(CC)C(=O)c1cccc(C)c1,inactive
